Laboratory results from PubChem BioAssay (Tox21).
Records with an inconclusive call do not appear. Unmarked numbers belong to inactive results. Activity calls are given as the source filed them. Calls come from the whole dose curve.

Experiment: qHTS assay for small molecule agonists of the p53 signaling pathway - cell viability (AID 651633); note: nearly all actives have a fitted effect of over 30% in size; note: potency is the fitted concentration of half-maximal effect;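 for activity change, negative = cytotoxicity: p53RE-bla HCT reporter cells with a stable beta-lactamase p53 reporter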
Details: p53RE-bla HCT-116 viability, ATP luminescence, 16 h; series mostly up to 83.3 µM; activity change, negative = cytotoxicity: at the top concentration
Method in brief: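 p53RE-bla cells were treated with compound for 16 hours at 37 C. Cytotoxicity was then measured as CellTiter-Glo luminescence after 30 min at room temperature.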
% is set by controls: 0 for no effect and ±100 for the full control effect.

SMILES	activity change, negative = cytotoxicity	Potency
CCc1ccc(C)cc1	-18.7%	
Cc1ccc(Cl)cc1N	12.8% [at 95.3 µM]	
Cc1ccc(NC(=O)N(C)C)cc1NC(=O)N(C)C	-19.8%	
CC(C)(C)S	5.94% [at 95.3 µM]	
O=P(O)(O)Oc1ccccc1	9.92%	
COc1ccc(-c2cc(C(F)F)nn2-c2ccc(S(N)(=O)=O)cc2)cc1F	12%	
CCO[Si](C)(CCCOCC1CO1)OCC (centres undefined)	-16.8%	
CNS(=O)(=O)c1cc(C(=O)N2CCC(CCN3C4CCC3CC(n3c(C)nc5ccccc53)C4)(c3cccc(F)c3)CC2)c(Cl)cc1F (centres undefined)		48.6 µM (active)
Cc1c[nH]c2ccccc12	-17.9%	
O=C1OC[C@H](Cc2cccc(O)c2)[C@H]1Cc1cccc(O)c1	19.1% [at 39.1 µM]	
Nc1nc(-c2ccc([N+](=O)[O-])cc2)cs1	7.82% [at 95.3 µM]	
COC(OC)OC	17.1%	
CC(C)COC(=O)COc1cc(Cl)c(Cl)cc1Cl	11.9%	
Cc1ccc(N(CCO)CCO)cc1	5.17%	
Nc1nc2ccc(OC(F)(F)F)cc2s1	-15%	
C[C@@H]1C[C@H]2[C@@H]3CCC4=CC(=O)C=C[C@]4(C)[C@@]3(F)[C@@H](O)C[C@]2(C)[C@@]1(O)C(=O)COP(=O)(O)O		inactive
COC(=O)c1sccc1S(N)(=O)=O	9.99%	

SMILES	activity change, negative = cytotoxicity	Potency
COC(=O)CC(C(C)=O)C(=O)OC (centres undefined)	7.4%	
SCCc1cnccn1	-14.3%	
CC(=O)OCC(C)C	12.6%	
O=[N+]([O-])C1(Br)COCOC1	-23.5%	
CSSc1ccoc1C	15.8%	
CCOC(=O)C(C)O (centres undefined)	-13.6% [at 95.3 µM]	
O=C(O)CCC(=O)c1ccc(-c2ccccc2)cc1	7.27% [at 39.1 µM]	
CNc1c2c(nn1C)CCCC2	17.1%	
Nc1ccn([C@H]2CS[C@@H](CO)O2)c(=O)n1		inactive
C=CC(=O)O		inactive
CN=C(N)NC(=O)Nc1c(C)cccc1C	13.6%	
Cc1ccc2nc(N)[nH]c(=O)c2c1Sc1ccncc1		1.88 µM (active)
CCCCCCCC(=O)OCCCCCC	12.3%	
C[C@@H]1[C@H](O)[C@@H](C)/C=C/C=C\C=C\C=C\C=C\C=C\C=C\[C@H](O[C@@H]2O[C@H](C)[C@@H](O)[C@H](N)[C@@H]2O)C[C@@H]2O[C@](O)(C[C@@H](O)C[C@@H](O)[C@H](O)CC[C@@H](O)C[C@@H](O)CC(=O)O[C@H]1C)C[C@H](O)[C@H]2C(=O)O (stereo in doubt)		inactive
CCN(CC)CCOC(=O)C(c1ccccc1)c1ccccc1	8.81%	
O=c1[nH]c2cc(C(F)(F)F)c(N3CCOCC3)cc2n(CP(=O)(O)O)c1=O	9.54%	

Experiment: qHTS assay for small molecules that induce genotoxicity in human embryonic kidney cells expressing luciferase-tagged ATAD5 - cell viability (AID 651634); note: nearly all actives have a fitted effect of over 25% in size; note: potency is the fitted concentration of half-maximal effect
Details: HEK293T ATAD5-luc cells viability, CellTiter-Fluor, 15.5 h; series mostly up to 83.3 µM; activity, negative = cytotoxicity: at the top concentration
Method in brief: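 Cells (HEK293T, luciferase-tagged ATAD5) are seeded at 2,000 per well, dosed with compound or DMSO vehicle, and incubated 15.5 hr at 37C and 5% CO2. CellTiter-Fluor is added for 30 min before fluorescence is measured.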

SMILES	activity, negative = cytotoxicity	Potency
CC(C)(C)S	11.9% [at 95.3 µM]	
O=C1OC[C@H](Cc2cccc(O)c2)[C@H]1Cc1cccc(O)c1	-4.72% [at 39.1 µM]	
COC(OC)OC	13.4%	
C[C@@H]1C[C@H]2[C@@H]3CCC4=CC(=O)C=C[C@]4(C)[C@@]3(F)[C@@H](O)C[C@]2(C)[C@@]1(O)C(=O)COP(=O)(O)O		inactive
COC(=O)c1sccc1S(N)(=O)=O	11.5%	
SCCc1cnccn1	6.42%	
CN(C)CC/C=C1\c2ccccc2Sc2ccc(Cl)cc21	-13.8%	
CC(=O)OCC(C)C	22.4%	
CCN(Cc1cccc(S(=O)(=O)O)c1)c1ccc(C(=C2C=CC(=[N+](CC)Cc3cccc(S(=O)(=O)O)c3)C=C2)c2ccccc2S(=O)(=O)[O-])cc1		15.4 µM (active)
C=CC(=O)O		inactive
CN=C(N)NC(=O)Nc1c(C)cccc1C	-18.1%	

Experiment: qHTS assay for small molecule disruptors of the mitochondrial membrane potential - cell viability (AID 720634);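 note: human HepG2 liver cancer cells; nearly all actives have a fitted effect of over 20% in size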
Details: HepG2 viability, ATP luminescence (CellTiter-Glo), 1 h; series mostly up to 83.2 µM; activity change, negative = cytotoxicity: at the top concentration
Method in brief: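 Cytotoxicity was measured by ATP quantitation in HepG2 wells that had first been treated with compound for 1 hr and stained with m-MPI dye; CellTiter-Glo incubation was 30 min at room temperature.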

SMILES	activity change, negative = cytotoxicity	outcome
Cc1ccc(Cl)cc1N	8.04% [at 95.3 µM]	
Cc1ccc(NC(=O)N(C)C)cc1NC(=O)N(C)C	6.97%	
CC(C)(C)S	-4.46% [at 95.3 µM]	
O=P(O)(O)Oc1ccccc1	9.64%	
COc1ccc(-c2cc(C(F)F)nn2-c2ccc(S(N)(=O)=O)cc2)cc1F	-7.05%	
CCO[Si](C)(CCCOCC1CO1)OCC (centres undefined)	5.5%	
Cc1c[nH]c2ccccc12	8.39%	
O=C1OC[C@H](Cc2cccc(O)c2)[C@H]1Cc1cccc(O)c1	-21.1% [at 39.1 µM]	
Nc1nc(-c2ccc([N+](=O)[O-])cc2)cs1	-9.52% [at 95.3 µM]	
COC(OC)OC	12.7%	
Cc1ccc(N(CCO)CCO)cc1	1.33%	
Nc1nc2ccc(OC(F)(F)F)cc2s1	-18%	
C[C@@H]1C[C@H]2[C@@H]3CCC4=CC(=O)C=C[C@]4(C)[C@@]3(F)[C@@H](O)C[C@]2(C)[C@@]1(O)C(=O)COP(=O)(O)O		inactive
COC(=O)c1sccc1S(N)(=O)=O	12.5%	
COC(=O)CC(C(C)=O)C(=O)OC (centres undefined)	11.2%	
SCCc1cnccn1	4.65%	
CN(C)CC/C=C1\c2ccccc2Sc2ccc(Cl)cc21	-18%	
CC(=O)OCC(C)C	3.78%	
CNc1c2c(nn1C)CCCC2	4.91%	
C=CC(=O)O		inactive
CN=C(N)NC(=O)Nc1c(C)cccc1C	8.71%	
Cc1ccc2nc(N)[nH]c(=O)c2c1Sc1ccncc1	-6.21%	
C[C@@H]1[C@H](O)[C@@H](C)/C=C/C=C\C=C\C=C\C=C\C=C\C=C\[C@H](O[C@@H]2O[C@H](C)[C@@H](O)[C@H](N)[C@@H]2O)C[C@@H]2O[C@](O)(C[C@@H](O)C[C@@H](O)[C@H](O)CC[C@@H](O)C[C@@H](O)CC(=O)O[C@H]1C)C[C@H](O)[C@H]2C(=O)O (stereo in doubt)	-10.1%	
COc1ccc(-n2nc(C(F)F)cc2-c2ccc(S(C)=O)cc2)cc1 (centres undefined)	-8.12%	
O=c1[nH]c2cc(C(F)(F)F)c(N3CCOCC3)cc2n(CP(=O)(O)O)c1=O	6.47%	
